Results on eight molecules are retold here after PubChem BioAssay (NCATS).

Assay [1] is described as follows: qHTS of pediatric cancer cell lines to identify multiple opportunities for drug repurposing: Primary screen for A673 cells (AID 1347092). Also: potency is read from the fitted curve at half-maximal effect; nearly all actives have a fitted effect of over 45% in size. To be noted: A673 Ewing sarcoma viability, CellTiter-Glo ATP luminescence, 48 h; series mostly up to 46 µM. The procedure, abridged: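 Cells are plated, rested 5 h, dosed by pintool, incubated 48 h, then lysed with CellTiter-Glo and read by luminescence. DMSO is the neutral control; bortezomib at 2.3 uM final is the positive control.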
For orientation: Quantitative high-throughput screening tests each substance at several concentrations.

Assay [2] in a line: qHTS of pediatric cancer cell lines to identify multiple opportunities for drug repurposing: Primary screen for SK-N-MC cells (AID 1347093). Also: potency is read from the fitted curve at half-maximal effect. To be noted: SK-N-MC viability, CellTiter-Glo luminescence, 48 h; series mostly up to 46 µM. Summed up:
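Metabolically active cells were quantified by ATP-dependent luminescence (CellTiter-Glo, 15 min at room temperature) following 48 h treatment. Cells had been plated at 500-1,000 per well and settled for 5 h beforehand.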

A short description of assay [3]: qHTS of pediatric cancer cell lines to identify multiple opportunities for drug repurposing: Primary screen for U-2 OS cells (AID 1347096). Also: nearly all actives have a fitted effect of over 50% in size. Also: potency is read from the fitted curve at half-maximal effect. To be noted: U-2 OS viability, CellTiter-Glo luminescence, 48 h; series mostly up to 46 µM. Summed up: (§1)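 Viability after 48 h compound treatment at 37C, 500-1,000 cells/well, read as ATP luminescence with CellTiter-Glo. Primary screens used 11-point (MIPE, 0.78 nM-46 µM) or 8-point (NPC, 0.59 nM-46 µM) final concentrations; follow-up screens used 11-point dilutions.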

The nature of assay [4]: qHTS of pediatric cancer cell lines to identify multiple opportunities for drug repurposing: Primary screen for SK-N-SH cells (AID 1347098). Also: nearly all actives have a fitted effect of over 65% in size. Also: potency is read from the fitted curve at half-maximal effect. Conditions: SK-N-SH viability, CellTiter-Glo luminescence, 48 h; series mostly up to 57 µM. Summed up: (§2)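 Cells (500-1,000/well) rested 5 h, then received compounds for 48 h; metabolically active cells were measured by CellTiter-Glo luminescence. Final concentrations spanned up to 46 µM (MIPE, 11-point) or 0.59 nM-46 µM (NPC, 8-point) in primary screens, 11-point in follow-ups.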

Assay [5] in a line: qHTS of pediatric cancer cell lines to identify multiple opportunities for drug repurposing: Primary screen for LAN-5 cells (AID 1347100). Also: potency is read from the fitted curve at half-maximal effect. To be noted: LAN-5 neuroblastoma viability, CellTiter-Glo luminescence, 48 h; series mostly up to 46 µM. Summed up:
as §1

A short description of assay [6]: qHTS of pediatric cancer cell lines to identify multiple opportunities for drug repurposing: Primary screen for OHS-50 cells (AID 1347103). Also: nearly all actives have a fitted effect of over 40% in size. Also: potency is read from the fitted curve at half-maximal effect. Conditions: OHS-50 osteosarcoma viability, CellTiter-Glo luminescence, 48 h; series mostly up to 57.3 µM. Summed up:
as §2

A short description of assay [7]: qHTS of pediatric cancer cell lines to identify multiple opportunities for drug repurposing: Primary screen for control Hh wild type fibroblast cells (AID 1347106). Also: nearly all actives have a fitted effect of over 55% in size. Also: potency is read from the fitted curve at half-maximal effect. To be noted: Hh wild-type fibroblast viability, CellTiter-Glo luminescence, 48 h; series mostly up to 46 µM. Summed up:
as §1

Assay [8] can be described thus: qHTS of pediatric cancer cell lines to identify multiple opportunities for drug repurposing: Primary screen for Rh41 cells (AID 1347108). Also: nearly all actives have a fitted effect of over 70% in size. Also: potency is read from the fitted curve at half-maximal effect. Conditions: Rh41 rhabdomyosarcoma viability, CellTiter-Glo luminescence, 48 h; series mostly up to 46 µM. Summed up:
(§3)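 Quantitative HTS format: each compound titrated (MIPE 11 points from 0.78 nM, NPC 8 points from 0.59 nM) onto cells plated 5 hours earlier. After 48 h at 37 degrees C, CellTiter-Glo luminescence was recorded.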

Assay [9] can be described thus: qHTS of pediatric cancer cell lines to identify multiple opportunities for drug repurposing: Confirmatory screen for SK-N-MC cells (AID 1347111).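 Also: potency is read from the fitted curve at half-maximal effect; cells exposed to compound for 48 h before the readout; nearly all actives have a fitted effect of over 70% in size.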 To be noted: SK-N-MC cell viability; series mostly up to 45.9 µM. The procedure, abridged:
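SK-N-MC cells at 500-1,000 cells/well in growth media were pre-incubated 5 h, then exposed to compounds at 11-point dilutions for 48 h at 37 degrees C, 5% CO2. Viability was read as CellTiter-Glo luminescence.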

Assay [10] can be described thus: qHTS of pediatric cancer cell lines to identify multiple opportunities for drug repurposing: Primary screen for BT-37 cells (AID 1347094). Also: potency is read from the fitted curve at half-maximal effect. To be noted: BT-37 viability, CellTiter-Glo luminescence, 48 h; series mostly up to 57.3 µM. Summed up: as §3
Assay [11] is described as follows: qHTS of pediatric cancer cell lines to identify multiple opportunities for drug repurposing: Primary screen for NB1643 cells (AID 1347099). Also: nearly all actives have a fitted effect of over 50% in size. Also: potency is read from the fitted curve at half-maximal effect. Conditions: NB1643 neuroblastoma viability, CellTiter-Glo luminescence, 48 h; series mostly up to 46 µM. Summed up: as §3
Assay [12] in a line: qHTS of pediatric cancer cell lines to identify multiple opportunities for drug repurposing: Primary screen for Rh18 cells (AID 1347102). Also: nearly all actives have a fitted effect of over 65% in size. Also: potency is read from the fitted curve at half-maximal effect. To be noted: Rh18 rhabdomyosarcoma viability, CellTiter-Glo luminescence, 48 h; series mostly up to 46 µM. The procedure, abridged:
as §1

Assay [13] in a line: qHTS of pediatric cancer cell lines to identify multiple opportunities for drug repurposing: Primary screen for MG 63 (6-TG R) cells (AID 1347105). Also: nearly all actives have a fitted effect of over 50% in size. Also: potency is read from the fitted curve at half-maximal effect. To be noted: MG 63 (6-TG R) viability, CellTiter-Glo, 48 h; series mostly up to 46 µM. The procedure, abridged: as §3
Assay [14] in a line: qHTS of pediatric cancer cell lines to identify multiple opportunities for drug repurposing: Primary screen for Rh30 cells (AID 1347107). Also: nearly all actives have a fitted effect of over 75% in size. To be noted: Rh30 rhabdomyosarcoma viability, CellTiter-Glo luminescence, 48 h; series mostly up to 46 µM. The procedure, abridged:
as §1

Assay [15] in a line: qHTS of pediatric cancer cell lines to identify multiple opportunities for drug repurposing: Confirmatory screen for NB1643 cells (AID 1347109). Also: potency is read from the fitted curve at half-maximal effect; nearly all actives have a fitted effect of over 45% in size. Conditions: NB1643 neuroblastoma cell viability; series mostly up to 45.9 µM. Summed up: as §1
A short description of assay [16]: qHTS of pediatric cancer cell lines to identify multiple opportunities for drug repurposing: Primary screen for NB-EBc1 cells (AID 1347095). Also: potency is read from the fitted curve at half-maximal effect. To be noted: NB-EBc1 neuroblastoma viability, CellTiter-Glo luminescence, 48 h; series mostly up to 46 µM. The procedure, abridged:
as §3

The nature of assay [17]: qHTS of pediatric cancer cell lines to identify multiple opportunities for drug repurposing: Primary screen for BT-12 cells (AID 1347101). Also: nearly all actives have a fitted effect of over 25% in size. Also: potency is read from the fitted curve at half-maximal effect. Conditions: BT-12 viability, CellTiter-Glo luminescence, 48 h; series mostly up to 57.3 µM. The procedure, abridged: as §2
A short description of assay [18]: qHTS of pediatric cancer cell lines to identify multiple opportunities for drug repurposing: Primary screen for RD cells (AID 1347104). Also: nearly all actives have a fitted effect of over 55% in size. Also: potency is read from the fitted curve at half-maximal effect. To be noted: RD rhabdomyosarcoma viability, CellTiter-Glo luminescence, 48 h; series mostly up to 46 µM. Summed up:
as §3

Assay [19] is described as follows: qHTS of pediatric cancer cell lines to identify multiple opportunities for drug repurposing: Primary screen for Saos-2 cells (AID 1347097). Also: nearly all actives have a fitted effect of over 40% in size. Also: potency is read from the fitted curve at half-maximal effect. Conditions: Saos-2 viability, CellTiter-Glo ATP luminescence, 48 h; series mostly up to 46 µM. The procedure, abridged:
as §3

Assay [20] is described as follows: qHTS of pediatric cancer cell lines to identify multiple opportunities for drug repurposing: Primary screen for SJ-GBM2 cells (AID 1347091). Also: potency is read from the fitted curve at half-maximal effect. Conditions: SJ-GBM2 viability, CellTiter-Glo luminescence, 48 h; series mostly up to 46 µM. Summed up: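 Viability measured as metabolically active cells via CellTiter-Glo luminescence following 48 hours of compound exposure, 11-point dilutions in confirmatory testing. 500-1,000 cells/well plated 5 hours before dosing; controls were DMSO and 2.3 µM bortezomib.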

Values joined by “and” are separate entries in the source; they are usually repeats but may differ in a detail not shown here. Equal values may be shown once. Records with an inconclusive call do not appear. Active and inactive are the calls of the source. Calls follow the shape of the dose curve; as a rule, active = well fitted curve in the direction sought with a large enough effect; inconclusive = small, poorly fitted or top-dose-only effect, or another doubt; inactive = no such curve, though single readings can be large; an effect the other way counts as inactive or inconclusive.

Regarding `CC(=O)O[C@H]1C(=O)[C@@]2(C)C([C@H](OC(=O)c3ccccc3)[C@]3(O)C[C@H](OC(=O)[C@H](O)[C@@H](NC(=O)c4ccccc4)c4ccccc4)C(C)=C1C3(C)C)[C@]1(OC(C)=O)CO[C@@H]1C[C@@H]2O` (stereo partly specified), the Potency in assay [1] is 0.001 µM (active); in assay [2], 0.001 µM (active); in [5] it was 0.001 µM (active); in assay [6] it was 0.001 µM (active); in [8], 0.0042 µM (active); in assay [9], 0.0117 µM (active). Further, the Potency result in assay [3], in [4] and in assay [7] was “inactive” in each case.
For `Clc1ccc(C(Cn2ccnc2)OCc2ccsc2Cl)c(Cl)c1` (stereo unspecified), the Potency is 2.66 µM (active) in assay [2]; 0.001 µM (active) in assay [10]; 11.9 µM (active) in assay [11]; 37.6 µM (active) in assay [12]; 24.3 µM (active) in assay [6]; 14.7 µM (active) in assay [15]. Besides, the Potency in assay [9] is 11.7 µM (active). The Potency entry in [3], in assay [4], in assay [13], in assay [7], in [14] and in assay [8] was “inactive” each time.
As for `Oc1ccc(-c2nc(-c3ccc(F)cc3)c(-c3ccncc3)[nH]2)cc1`, the Potency is 2.35 µM (active) in assay [2]; 10.5 µM (active) in assay [11]; 29.6 µM (active) in assay [18]; 16.6 µM (active) in [8]; 0.928 µM (active) in [15]; 1.17 µM (active) in assay [9]. Further, the Potency result in assay [10], in assay [16], in assay [3], in assay [17] and in assay [7] was “inactive” each time.
Consider `Oc1ccc2ccccc2c1SSc1c(O)ccc2ccccc12`, for which, in assay [3], the Potency result was “inactive”. Further, the Potency is 19.2 µM (active) in assay [4], 26.4 µM (active) in assay [11] and 23.5 µM (active) in assay [7].
Consider `C[C@H](Cc1ccc(O)c(O)c1)[C@@H](C)Cc1ccc(O)c(O)c1`, for which the Potency in assay [2] is 11.8 µM (active); in assay [16], 2.35 µM (active); in [19], 29.6 µM (active); in assay [11], 14.8 µM (active); in [5], 10.5 µM (active); in assay [17], 15.3 µM (active). The Potency in [12] is 18.7 µM (active); in [6], 24.3 µM (active); in assay [8] it was 11.8 µM (active). In addition, the Potency result in assay [4] and in [7] was “inactive” in each case.
In the case of `CN(C)CCCC1(c2ccc(F)cc2)OCc2cc(C#N)ccc21` (stereo unspecified), the Potency result in assay [20], in assay [16], in assay [3], in assay [5], in assay [17] and in assay [12] was “inactive” throughout. For the same molecule, the Potency entry in [6], in assay [13], in [7] and in [14] was “inactive” in each case. In addition, the Potency in [2] is 11.8 µM (active); in assay [11] it was 16.6 µM (active); in assay [18], 29.6 µM (active).
With `Cc1nc(Nc2ncc(C(=O)Nc3c(C)cccc3Cl)s2)cc(N2CCN(CCO)CC2)n1`, the Potency in [20] is 18.7 µM (active) and 15 µM (active); in [2] it was 18.7 µM (active) and 16.8 µM (active); in [3], 18.7 µM (active) and 13.3 µM (active); in assay [12] it was 0.0335 µM (active); in [6], 24.3 µM (active) and 12.3 µM (active); in assay [13], 0.0084 µM (active). Moreover, the Potency entry in assay [16], in [11], in assay [5], in assay [14] and in [8] was “inactive” in each case.
With `CN(C)C(=O)COC(=O)Cc1ccc(OC(=O)c2ccc(N=C(N)N)cc2)cc1`, the Potency entry in assay [20], in [10], in assay [3], in assay [19], in assay [4] and in assay [11] was “inactive” each time. The Potency result in assay [5], in assay [17], in [12], in assay [6], in assay [18] and in assay [13] was “inactive” each time. Moreover, the Potency entry in assay [14] and in assay [8] was “inactive” throughout.
